{
  "source": "the supplement of paper PMC4022240",
  "assay_in_all_cases": "peptide microarray binding signal (635 nm), min-max normalized on array (fraction of array maximum); higher = stronger binding",
  "key": {"[1]": {"target": "T1, HaloTag-ATRX ADD domain (163-292)", "T1 chain": "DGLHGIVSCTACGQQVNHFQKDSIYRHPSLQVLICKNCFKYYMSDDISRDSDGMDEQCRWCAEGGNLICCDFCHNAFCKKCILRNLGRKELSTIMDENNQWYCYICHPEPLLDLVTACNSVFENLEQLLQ", "in_short": "(§1)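 For each library, binding signal was taken as the triplicate-spot mean intensity and then min-max scaled. Spots of histone 13-mer peptide–cellulose conjugates on nitrocellulose, printed in triplicate with a Cy3 tracer, were probed for 1 h at 4°C with either biotin-labelled HaloTag reader fusions (10 nM to 1 μM) and streptavidin-Alexa Fluor 647 or rabbit histone antibodies (1:10,000 to 1:2,000) and anti-rabbit Alexa 647. Readout at 635 nm came from an Axon GenePix 4000B.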"}, "[2]": {"target": "HaloTag-ING2 PHD (mouse Ing2 200-280)", "in_short": "as §1"}, "[3]": {"target": "anti-H3K4me3 antibody ab8580", "in_short": "as §1"}, "[4]": {"target": "anti-H3K9me3 antibody ab8898", "in_short": "as §1"}, "[5]": {"details": "peptide region: H3 5-17, peptide modifications: H3S10ph H3K14me1, binder concentration: 1:2,000 dilution"}, "[6]": {"details": "peptide region: H3 5-17, peptide modifications: H3S10ph H3K14me1, binder concentration: 1:10,000 dilution"}, "[7]": {"details": "peptide region: H3 11-23, binder concentration: 1:2,000 dilution"}, "[8]": {"details": "peptide region: H3 11-23, binder concentration: 1:10,000 dilution"}, "[9]": {"details": "peptide region: H3 5-17, peptide modifications: H3R8me2s H3S10ph, binder concentration: 1:2,000 dilution"}, "[10]": {"details": "peptide region: H3 5-17, peptide modifications: H3R8me2s H3S10ph, binder concentration: 1:10,000 dilution"}, "[11]": {"details": "peptide region: H3 5-17, peptide modifications: H3S10ph H3K14me3, binder concentration: 1:2,000 dilution"}, "[12]": {"details": "peptide region: H3 5-17, peptide modifications: H3S10ph H3K14me3, binder concentration: 1:10,000 dilution"}, "[13]": {"details": "peptide region: H3 5-17, peptide modifications: H3T11ph H3K14ac, binder concentration: 1:2,000 dilution"}, "[14]": {"details": "peptide region: H3 5-17, peptide modifications: H3T11ph H3K14ac, binder concentration: 1:10,000 dilution"}},
  "note": "± gives the standard deviation.",
  "data": [
    {"binder": "QTARKSTGGKAPR", "note": "[H3 5-17 Q T A R K Sph T G G Kme A P R]", "values": [
      {"measurement": "peptide microarray binding signal", "setting": "[1]; peptide region: H3 5-17, peptide modifications: H3S10ph H3K14me1, binder concentration: 50 nM", "value": "0.00426 ± 0.0003"},
      {"measurement": "peptide microarray binding signal", "setting": "[1]; peptide region: H3 5-17, peptide modifications: H3S10ph H3K14me1, binder concentration: 500 nM", "value": "0.007715 ± 7.2e-05"},
      {"measurement": "peptide microarray binding signal", "setting": "[2]; peptide region: H3 5-17, peptide modifications: H3S10ph H3K14me1, binder concentration: 10 nM", "value": "0.00424 ± 0.00075"},
      {"measurement": "peptide microarray binding signal", "setting": "[2]; peptide region: H3 5-17, peptide modifications: H3S10ph H3K14me1, binder concentration: 100 nM", "value": "0.0102 ± 0.0023"},
      {"measurement": "peptide microarray binding signal", "setting": "[3]; [5]", "value": "0.000396 ± 7e-06"},
      {"measurement": "peptide microarray binding signal", "setting": "[3]; [6]", "value": 0.000399},
      {"measurement": "peptide microarray binding signal", "setting": "[4]; [5]", "value": "0.00077 ± 4.1e-05"},
      {"measurement": "peptide microarray binding signal", "setting": "[4]; [6]", "value": "0.000404 ± 4.4e-06"}
    ]},
    {"binder": "TGGKAPRKQLATK", "note": "[H3 11-23 T G G K A P R K Q L A T K]", "values": [
      {"measurement": "peptide microarray binding signal", "setting": "[1]; peptide region: H3 11-23, binder concentration: 50 nM", "value": "0.00481 ± 0.00041"},
      {"measurement": "peptide microarray binding signal", "setting": "[1]; peptide region: H3 11-23, binder concentration: 500 nM", "value": "0.0154 ± 0.0015"},
      {"measurement": "peptide microarray binding signal", "setting": "[2]; peptide region: H3 11-23, binder concentration: 10 nM", "value": "0.00615 ± 0.00031"},
      {"measurement": "peptide microarray binding signal", "setting": "[2]; peptide region: H3 11-23, binder concentration: 100 nM", "value": "0.0175 ± 0.0019"},
      {"measurement": "peptide microarray binding signal", "setting": "[3]; [7]", "value": "0.000849 ± 5.7e-05"},
      {"measurement": "peptide microarray binding signal", "setting": "[3]; [8]", "value": "0.00097 ± 0.00013"},
      {"measurement": "peptide microarray binding signal", "setting": "[4]; [7]", "value": "0.00172 ± 0.00025"},
      {"measurement": "peptide microarray binding signal", "setting": "[4]; [8]", "value": "0.00138 ± 0.00011"}
    ]},
    {"binder": "QTARKSTGGKAPR", "note": "[H3 5-17 Q T A Rme2s K Sph T G G K A P R]", "values": [
      {"measurement": "peptide microarray binding signal", "setting": "[1]; peptide region: H3 5-17, peptide modifications: H3R8me2s H3S10ph, binder concentration: 50 nM", "value": "0.00683 ± 0.0003"},
      {"measurement": "peptide microarray binding signal", "setting": "[1]; peptide region: H3 5-17, peptide modifications: H3R8me2s H3S10ph, binder concentration: 500 nM", "value": "0.0161 ± 0.0014"},
      {"measurement": "peptide microarray binding signal", "setting": "[2]; peptide region: H3 5-17, peptide modifications: H3R8me2s H3S10ph, binder concentration: 10 nM", "value": "0.0274 ± 0.00033"},
      {"measurement": "peptide microarray binding signal", "setting": "[2]; peptide region: H3 5-17, peptide modifications: H3R8me2s H3S10ph, binder concentration: 100 nM", "value": "0.0477 ± 0.0078"},
      {"measurement": "peptide microarray binding signal", "setting": "[3]; [9]", "value": "0.00423 ± 0.00039"},
      {"measurement": "peptide microarray binding signal", "setting": "[3]; [10]", "value": "0.00548 ± 0.00014"},
      {"measurement": "peptide microarray binding signal", "setting": "[4]; [9]", "value": "0.00403 ± 0.0009"},
      {"measurement": "peptide microarray binding signal", "setting": "[4]; [10]", "value": "0.00363 ± 0.00015"}
    ]},
    {"binder": "QTARKSTGGKAPR", "note": "[H3 5-17 Q T A R K Sph T G G Kme3 A P R]", "values": [
      {"measurement": "peptide microarray binding signal", "setting": "[1]; peptide region: H3 5-17, peptide modifications: H3S10ph H3K14me3, binder concentration: 50 nM", "value": "0.005486 ± 5.1e-05"},
      {"measurement": "peptide microarray binding signal", "setting": "[1]; peptide region: H3 5-17, peptide modifications: H3S10ph H3K14me3, binder concentration: 500 nM", "value": "0.0236 ± 0.0018"},
      {"measurement": "peptide microarray binding signal", "setting": "[2]; peptide region: H3 5-17, peptide modifications: H3S10ph H3K14me3, binder concentration: 10 nM", "value": "0.0113 ± 0.0025"},
      {"measurement": "peptide microarray binding signal", "setting": "[2]; peptide region: H3 5-17, peptide modifications: H3S10ph H3K14me3, binder concentration: 100 nM", "value": "0.014 ± 0.0073"},
      {"measurement": "peptide microarray binding signal", "setting": "[3]; [11]", "value": "0.0516 ± 0.0021"},
      {"measurement": "peptide microarray binding signal", "setting": "[3]; [12]", "value": "0.0433 ± 0.025"},
      {"measurement": "peptide microarray binding signal", "setting": "[4]; [11]", "value": "0.132 ± 0.038"},
      {"measurement": "peptide microarray binding signal", "setting": "[4]; [12]", "value": "0.0759 ± 0.013"}
    ]},
    {"binder": "QTARKSTGGKAPR", "note": "[H3 5-17 Q T A R K S Tph G G Kac A P R]", "values": [
      {"measurement": "peptide microarray binding signal", "setting": "[1]; peptide region: H3 5-17, peptide modifications: H3T11ph H3K14ac, binder concentration: 50 nM", "value": "0.00514 ± 0.00023"},
      {"measurement": "peptide microarray binding signal", "setting": "[1]; peptide region: H3 5-17, peptide modifications: H3T11ph H3K14ac, binder concentration: 500 nM", "value": "0.015 ± 0.0014"},
      {"measurement": "peptide microarray binding signal", "setting": "[2]; peptide region: H3 5-17, peptide modifications: H3T11ph H3K14ac, binder concentration: 10 nM", "value": "0.00597 ± 0.00044"},
      {"measurement": "peptide microarray binding signal", "setting": "[2]; peptide region: H3 5-17, peptide modifications: H3T11ph H3K14ac, binder concentration: 100 nM", "value": "0.0333 ± 0.0053"},
      {"measurement": "peptide microarray binding signal", "setting": "[3]; [13]", "value": "0.000868 ± 6.7e-05"},
      {"measurement": "peptide microarray binding signal", "setting": "[3]; [14]", "value": "0.000685 ± 1.9e-05"},
      {"measurement": "peptide microarray binding signal", "setting": "[4]; [13]", "value": "0.00394 ± 0.0008"},
      {"measurement": "peptide microarray binding signal", "setting": "[4]; [14]", "value": "0.00156 ± 3e-05"}
    ]}
  ]
}
